Results on four compounds are retold here after ChEMBL document CHEMBL1157539, “Thousands of chemical starting points for antimalarial lead identification” (Nature, 2010).

For this test, the system named is HepG2. The experiment in a line: GSK_TCMDC: Percent inhibition of human HepG2 cell line. Test compounds present at 10uM. It counts as functional.
For `Cc1cccc(CN2CCC(C(=O)Nc3ccc(-c4nc5ccccc5[nH]4)cc3)CC2)n1`, the Inhibition is 0%.
To `C=C1C(C(=O)OCC)=CN(CC)c2cc(O[C@@H]3CCN(C(=O)OC(C)(C)C)C3)ccc21` belongs 13%; to `CC(C)C[C@H](NC(=O)c1cc2ccccc2s1)C(=O)N[C@H]1CCN(Cc2ccc(OC[C@@H]3CCCN3C)c3ccccc23)C1.O=C(O)C(F)(F)F`, 69%; to `CN1CCN(CC(=O)Nc2cccc(-c3ccc(-c4nc5cc(C(F)(F)F)ccc5[nH]4)s3)c2)CC1`, 36%.
